# A selection: hits, their analogues and other compounds. The true share with any hit is near 19%.
# HT1080NT lethal: kills 2HG-producing HT-1080-NT fibrosarcoma cells; HT-1080-NT fibrosarcoma viability, CellTiter-Glo ATP luminescence, 48 h; 360,000 compounds, 1.6% hits; AID 686970; Potency, µM (series often up to 46.1 µM), hits mostly cytotoxic;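 further: NT is the 2HG producing partner of a matched IDH1 knockdown line; nearly all actives have a fitted effect of over 55% in size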
#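 Compounds were tested in concentration-response format on HT-1080-NT cells for 48 hours at 37 degrees C. Cell viability came from CellTiter-Glo luminescence; curves were classified by r2, response magnitude and activity.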
# IL1B secr inh: inhibitors of inflammasome signaling (IL-1 beta secretion). THP-1 LPS/ATP IL-1B secretion, AlphaLISA, 16 h; hits give low values. activity change, % at 57.5 µM. 360,000 compounds, 4.7% hits; in the data active means activity change below about -50%; inconclusive means mostly about -30% to -49%
#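 Secreted IL-1B measured by AlphaLISA bead assay after 16 h compound exposure of THP-1 cells; compounds (final up to 57.5 uM) added 1 h before LPS (250 ng/mL) and ATP (1.25 mM) stimulation; lower signal means less secretion.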
# TDP1 cell CPT: DT40-hTDP1 cell growth loss with CPT; Potency, µM (titrated, usually from 46.2 µM), most hits filed as inhibitors; 420,000 compounds, 12% hits; chicken DT40 Tdp1-/-;hTDP1 cells + 20 nM CPT, ATP luminescence, 48 h; further: nearly all actives have a fitted effect of over 55% in size
#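 Chicken DT40 Tdp1-/- cells complemented with human TDP1, 400 cells/well, exposed to compounds plus 20 nM camptothecin for at least 48 h at 37 C; viability read as ATP content by CellTiter-Glo luminescence.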
# uPA generation: inhibitors of cell surface uPA generation; AID 540303; cell surface uPA generation assay, qHTS; Potency, µM (series often up to 38.3 µM), hits mostly inhibitors; 330,000 compounds, 0.31% hits; active means well fitted inhibition curve with a large enough effect; inconclusive means small, poorly fitted or top-dose-only effect; inactive means no such curve, though single readings can be large or run the other way; tested in mouse RAW 264.7 cells; further: nearly all actives have a fitted effect of over 55% in size
# HT1080 IDH1KD tx: toxicity to HT-1080 IDH1 knockdown cells (counter line); Potency, µM (highest dose often 46.1 µM), hits mostly cytotoxic; AID 686971; 360,000 compounds, 2% hits; HT-1080 IDH1 knockdown viability, ATP luminescence, 48 h
#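 Using the IDH1-knockdown HT-1080 line run in the same batch and compound series as the NT line, viability after 48 h at 37 °C was determined by CellTiter-Glo luminescence and expressed as % activity.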
# DT40 TDP1 no CPT: qHTS for Inhibitors of human tyrosyl-DNA phosphodiesterase 1 (TDP1): qHTS in cells in absence of CPT. DT40 Tdp1-/- hTDP1 cells, no CPT, ATP luminescence, 48 h. Potency, µM (highest dose often 46.2 µM), usual class: inhibitors. 420,000 compounds, 15% hits. AID 686978, 2013; further: nearly all actives have a fitted effect of over 55% in size
#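 Seeded 400 DT40-hTDP1 cells/well (vehicle DMSO, no 20 nM CPT); pinned compounds; ≥48 hr at 37 °C; CellTiter-Glo luminescence as viability measure.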
# Hits are given with their value; n = inactive; u = inconclusive; x = no result shown; ! = not active in a repeat; [ ] = another dose, or the depositor's remark. Unless noted, the call rests on the fitted dose curve; in most records, active means well fitted curve in the direction sought with a large enough effect; inconclusive means small, poorly fitted or top-dose-only effect, or another doubt; inactive means no such curve, though single readings can be large; an effect the other way counts as inactive or inconclusive.
SMILES,HT1080NT lethal,IL1B secr inh,TDP1 cell CPT,uPA generation,HT1080 IDH1KD tx,DT40 TDP1 no CPT
Cn1c(=O)c2cc(S(=O)(=O)Nc3ccc4c(c3)OCO4)ccc2n(C)c1=O,u,n,2.1µM,n,u,7.1µM
COC(=O)CC1Oc2ccc(C)cc2-n2cc(-c3ccc(F)cc3)nc21 (stereo not given),x,x,18µM,x,x,9.2µM
COc1cccc(NC(=O)C2CCN(c3nnc(C)c4c(C)n(-c5ccccc5)nc34)CC2)c1,x,x,u,x,x,23.1µM
COc1cc2c(cc1OC)-c1c(OC)c(OC)c(C=O)c3c1[C@H](C2)N(C)CC3,x,x,n,x,x,u
O=C(C1CC(c2ccc(Cl)c(Cl)c2)=NO1)N1CCC2(CC1)OCCO2 (stereo not given),n,-71,15µM,n,n[9.24 µM],15µM
Cc1ccc(-c2cc(-c3ccc(C)cc3)[n+](-c3ccc(C(=O)O)cc3)c(-c3ccc(C)cc3)c2)cc1,u,n,n,n,n,n
Cc1ccc(-n2nc3c(N4CCC(C(=O)NCCc5ccccc5)CC4)nnc(C)c3c2C)cc1,x,x,4.61µM,x,x,5.8µM
Cc1nc(Nc2cnc(/C=C/c3cc(C(=O)Nc4cccc(C(F)(F)F)c4)ccc3C)cn2)cc(N2CCNCC2)n1,u,-97,18µM,u,u,21µM
Cc1oc(-c2cccc(Cl)c2)nc1CN1CCC(C(=O)NCCCN2CCN(c3cccc(Cl)c3)CC2)CC1,x,x,15µM,x,x,18µM
C=C1[C@@H](C)[C@H]2[C@H](Cc3ccccc3)NC(=O)[C@]23OC(=O)/C=C/[C@H](O)CCC[C@@H](C)C/C=C/[C@H]3[C@@H]1O,1.3µM,n,1.8µM,u,0.73µM,0.65µM
CC(C)NC(=O)C(C)N1CCN(S(=O)(=O)c2ccc3ccccc3c2)CC1 (stereo not given),n,n,18.4µM,n,n,14.6µM
COCOC1CCC2C3CCC4=CC(=O)CCC4=C3C=CC12C (stereo not given),n,n,u,n,n,u
COc1ccc(CN2CC=C(c3ccc(F)cc3)CC2)cc1Br,n,n,u,n,n,29µM
O=C(CF)NC(NC(=S)Nc1ccccc1O)C(Cl)(Cl)Cl (stereo not given),n,n,u,u,n,n
CCC(=NCC1CCCO1)c1c(O)n(-c2ccccc2C)c(=O)[nH]c1=O (stereo not given),n,n,n,n,n,n
Cc1nc2ccccc2n1C1CCN(Cc2nnnn2CCc2ccccc2)CC1,n,u,u,n,n,u
Cc1nnc2n1-c1sc(CCC(=O)N3CCOCC3)cc1C(c1ccccc1Cl)=NC2,x,x,n,x,x,n
COC(=O)C1=C(c2ccc(OC(F)(F)F)cc2)C[C@@H]2CC[C@H]1N2C(=O)NCCCOC(C)C,n,n,u,n,n,u
O=S(=O)(c1ccc(Cl)cc1)N1CCC(n2cnc3cc(C(F)(F)F)ccc32)CC1,n,n,u,n,n,u
Cc1cccc(N2CCN(C(=O)C34CC5CC(CC(C5)C3)C4)CC2)c1C,n,n,u,n,n,u
CCOP(=O)(OCC)c1nc(-c2cccc3ccccc23)oc1NCCc1ccc(OC)cc1,n,-55,u,n,n,u
CCOc1cc2c(cc1OCC)-n1cccc1C(c1ccc(F)cc1)NC2 (stereo not given),n,n,u,n,n,u
CCOP(=O)(OCC)c1nc(-c2ccc(F)cc2)oc1NCc1ccccc1,u,-54,u,u,n,n
COC(=O)C1=C(c2ccc(OC(F)(F)F)cc2)C[C@@H]2CC[C@H]1N2C(=O)NC(C)C,n,n,16.4µM,n,n,20.6µM
CCOC(=O)[C@]12Cc3cc4c(cc3[C@H]1N(Cc1ccccc1)C(=O)c1ccccc12)OCO4,n,n,u,13µM,n,15µM
SMILES,HT1080NT lethal,IL1B secr inh,TDP1 cell CPT,uPA generation,HT1080 IDH1KD tx,DT40 TDP1 no CPT
CC1(C)CC(=O)c2cc(OCC(=O)N3CCN(Cc4ccccc4)CC3)ccc2O1,n,n,n,n,n,n
COC(=O)c1c(N)n(Cc2ccc(OC)cc2)c2nc3ccccc3nc12,n,n,u,n,n,16µM
CC1(C)CCCN1CCC(C(N)=O)(c1ccccc1)c1ccccc1,n,n,n,n,n,n
Nc1nc2ccc(Cl)cc2c2nc(-c3ccco3)nn12,n,x,6.3µM,x,n,8.9µM
O=C(NCc1cccnc1)C1CCN(S(=O)(=O)c2cc([N+](=O)[O-])ccc2Cl)CC1,n,n,u,n,n,18.4µM
CN(C)Cc1c[nH]c2ccccc12,n,n,12µM,u,n,13µM!
COC(=O)C1=C(c2ccc(-c3ccccc3)c(F)c2)C[C@@H]2CC[C@H]1N2C(=O)NCCOc1ccccc1,n,n,21µM,u,n,21µM
O=S(=O)(c1cc(Cl)cc(Cl)c1)N1Cc2cc(-c3cccc(F)c3)ccc2-n2nncc2C1,u,n,u,x,n,u
Cc1ccc(NC(=O)CSc2nc(-c3ccco3)cc(C(F)(F)F)n2)c(C)c1,x,x,1.5µM,x,x,1.8µM
O=C1NC(=O)C(C2CCOC2=O)N1 (stereo not given),n,n,n,x,n,n
COCCOC(=O)c1c(N)n(Cc2ccc(OC)cc2)c2nc3ccccc3nc12,n,n,u,n,n,21µM
C=CCN(CC=C)C(=O)CCN1CC1C (stereo not given),n,n,u,n,n,u
COc1cc2c(cc1OC)C13CCN4CC5=CCOC6CC(=O)N2C1C6C5C3C4 (stereo not given) (tested in a mixture with another compound),n,n,13µM,n,n,u
O=C(c1cc(C(=O)NCc2ccc(Cl)cc2)c(=O)n(Cc2ccc(Cl)cc2)c1)c1cc(F)ccc1O,n,n,u,n,n,u
COc1cc2c(cc1O)CC1c3c(cc(O)c(OC)c3-2)CCN1C (stereo not given),n,u,n,n,n,n
Cn1c(O)c(C(=NCCc2c[nH]c3ccccc23)c2ccccc2)c(=O)n(C)c1=O,n,n,n,n,n,u
O=P(Oc1ccc(-c2ccccc2)cc1)(N1CC1)N1CC1,n,n,2.06µM,n,n,9.2µM
CCCCn1c(O)c(C(C)=Nc2ccc(OCC)cc2)c(=O)[nH]c1=O,n,n,18µM,n,n,23µM
CCCCC[C@H]1CCCCC[C@H](O)C[C@H](O)[C@@H](O)/C=C/C(=O)O1,n,n,23µM,x,n,21µM
CN1CCN(c2ccc(S(C)(=O)=O)cc2[N+](=O)[O-])CC1,n,n,n,n,n,n
CC(C)COC(=O)N1Cc2ccccc2-n2nncc2C1,n,n,n,x,n,n
CSc1ccc(C(=O)C2CCCN(Cc3cccnc3)C2)cc1 (stereo not given),u,n,u,n,n,u

# From PubChem BioAssay
